Laboratory results reported in ChEMBL document CHEMBL1961873, “Compounds: GSK PKIS; Assays: Nanosyn kinase panel” (2012).

Each molecule was assayed against T1, Serine/threonine-protein kinase Nek9 (Homo sapiens) (UniProt Q8TD19). Settings: at 1 µM.
T1 sequence (whole entry): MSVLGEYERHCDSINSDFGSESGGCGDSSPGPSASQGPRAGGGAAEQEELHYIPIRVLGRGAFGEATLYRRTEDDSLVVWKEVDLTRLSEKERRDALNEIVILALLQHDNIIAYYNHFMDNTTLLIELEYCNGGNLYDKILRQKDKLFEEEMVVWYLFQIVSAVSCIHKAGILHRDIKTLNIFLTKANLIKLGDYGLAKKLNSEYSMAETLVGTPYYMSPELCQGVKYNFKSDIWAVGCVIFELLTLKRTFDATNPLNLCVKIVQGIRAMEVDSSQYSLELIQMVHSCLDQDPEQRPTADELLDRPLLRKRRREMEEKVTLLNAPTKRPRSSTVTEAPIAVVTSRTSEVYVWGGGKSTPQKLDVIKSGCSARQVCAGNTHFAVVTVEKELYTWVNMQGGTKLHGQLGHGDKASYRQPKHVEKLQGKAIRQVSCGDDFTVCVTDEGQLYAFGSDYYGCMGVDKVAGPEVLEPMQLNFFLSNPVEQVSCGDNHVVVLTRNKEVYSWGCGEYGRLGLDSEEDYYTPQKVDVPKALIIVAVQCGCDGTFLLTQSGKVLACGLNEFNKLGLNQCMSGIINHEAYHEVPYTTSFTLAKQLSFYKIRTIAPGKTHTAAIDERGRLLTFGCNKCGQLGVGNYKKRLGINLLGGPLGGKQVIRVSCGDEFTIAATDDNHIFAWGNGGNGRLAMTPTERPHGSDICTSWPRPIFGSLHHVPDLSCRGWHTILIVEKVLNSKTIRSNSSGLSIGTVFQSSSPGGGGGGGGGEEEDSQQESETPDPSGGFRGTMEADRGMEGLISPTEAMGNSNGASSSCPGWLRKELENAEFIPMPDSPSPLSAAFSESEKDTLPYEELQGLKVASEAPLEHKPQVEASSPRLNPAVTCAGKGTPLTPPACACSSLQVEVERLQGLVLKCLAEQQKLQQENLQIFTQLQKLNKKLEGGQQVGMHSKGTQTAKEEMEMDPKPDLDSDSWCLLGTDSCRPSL

| SMILES | inhibition |
| --- | --- |
| CCS(=O)(=O)c1ccc(OC)c(Nc2ncc(-c3cccc(OC)c3)o2)c1 | 4.07% |
| CCn1c(-c2nonc2N)nc2c(C#CC(C)(C)O)nc(OCCNC)cc21 | 7.49% |
| CN1CCN(C(=O)c2ccc(NC(=O)Nc3ccc(N(C)c4ccnc(Nc5ccc(CS(C)(=O)=O)cc5)n4)cc3)cc2)CC1 | 30.1% |
| CC(C)c1ccc(Nc2nccc(-c3cnn4ncccc34)n2)cc1 | 11% |
| N#Cc1cccc(Nc2nccc(-c3cnn4ncccc34)n2)c1 | 15.6% |
| c1ccc(Cc2nc3ccc(Nc4ncnc5ccccc45)cc3[nH]2)cc1 | 1.93% |
| Cc1ccc(C(=O)NC2CC2)cc1-c1ccc2[nH]ncc2c1 | -2.78% |
| COC(=O)Nc1nc2cc(Oc3ccc(NC(=O)Nc4cccc(Br)c4)cc3)ccc2[nH]1 | 15.4% |
| NC(=O)c1sc(-n2cnc3ccccc32)cc1OCc1ccccc1Br | 23.5% |
| c1ccc(Nc2ncc(-c3ccccc3)o2)cc1 | 10.2% |
| CCCN1CCCC(c2ccc(Nc3nc(Nc4cc(F)ccc4C(N)=O)c4cc[nH]c4n3)c(OC)c2)C1 (stereo unspecified) | 12.8% |
| Nc1ccc(C#Cc2cncnc2Nc2ccc(OCc3cccc(F)c3)c(Cl)c2)cc1 | 6.07% |
| CN(C)C(=O)O[C@H]1CN[C@H](C#Cc2cc3ncnc(Nc4ccc(OCc5cccc(F)c5)c(Cl)c4)c3s2)C1 | -1.84% |
| O=C1Nc2ccc(-c3cccnc3)cc2C1=Cc1cc(Br)c(O)c(Br)c1 | 0.27% |
| CS(=O)(=O)Nc1cccc(-c2ccc3c(NC(=O)C4CC4)n[nH]c3c2)c1 | 3.4% |
| CCS(=O)(=O)c1ccc(OC)c(Nc2nccc(N(C)c3ccc4c(C)n[nH]c4c3)n2)c1 | 6.15% |
| COc1cccc(-n2ncc3c(N/N=C/c4ccc(S(C)(=O)=O)cc4)ncnc32)c1 | 1.23% |

| SMILES | inhibition |
| --- | --- |
| Cc1ccc2c(-c3ccnc(Nc4cccc(C(F)(F)F)c4)n3)c(-c3ccccc3)nn2n1 | 7.33% |
| Cc1ccc2c(-c3ccnc(Nc4ccc5c(c4)OCCO5)n3)c(-c3ccc(C(F)(F)F)cc3)nn2n1 | 1.95% |
| NS(=O)(=O)c1ccc(-c2cc3ccncc3cc2OCc2ccccc2)cc1 | 7.84% |
| COc1ccc2ncnc(Nc3ccc(OCc4ccccc4)cc3)c2c1 | 4.48% |
| CCn1c(-c2nonc2N)nc2ccc(F)cc21 | 6.41% |
| N#Cc1c(NC(=O)c2ccccc2F)sc2c1CCCC2 | 1.33% |
| COc1cccc(-n2nc(C)c3c(N/N=C(\C)c4ccncc4)ncnc32)c1 | 2.13% |
| OCc1ccc(-c2nc(-c3ccccn3)c(-c3ccc4c(c3)OCO4)[nH]2)cc1 | 2.88% |
| CCOc1nccc2c1nc(-c1nonc1N)n2CC | 11.4% |
| NS(=O)(=O)c1ccc(N/N=C2\C(=O)Nc3ccc(Cl)cc32)cc1 | 9.42% |
| Cc1ccc(O)cc1Nc1ccnc2ccc(S(C)(=O)=O)cc12 | 7.62% |
| COC(=O)c1ccc2c(c1)C(=Cc1cc(Br)c(O)c(Br)c1)C(=O)N2 | 11.3% |
| [O-][S+]1CCN(Cc2ccc(-c3ccc4ncnc(Nc5ccc(OCc6ccccc6)c(Cl)c5)c4c3)o2)CC1 | 3.24% |
| COc1cccc(-n2ncc3c(N/N=C/c4ccc(C)cc4)ncnc32)c1 | 9.51% |
| O=S(=O)(CCOCc1ccc(-c2ccc3ncnc(Nc4ccc(OCc5cccc(F)c5)c(Cl)c4)c3c2)o1)c1ccccc1 | 0.79% |
| COc1cc(/C=N/Nc2ncnc3c2cnn3C(C)C)ccc1O | 5.67% |

The molecules below were run against Serine/threonine-protein kinase PLK1 (Homo sapiens) (UniProt P53350). Settings: at 0.1 µM.
Sequence of Serine/threonine-protein kinase PLK1 (Homo sapiens) (P53350 whole entry): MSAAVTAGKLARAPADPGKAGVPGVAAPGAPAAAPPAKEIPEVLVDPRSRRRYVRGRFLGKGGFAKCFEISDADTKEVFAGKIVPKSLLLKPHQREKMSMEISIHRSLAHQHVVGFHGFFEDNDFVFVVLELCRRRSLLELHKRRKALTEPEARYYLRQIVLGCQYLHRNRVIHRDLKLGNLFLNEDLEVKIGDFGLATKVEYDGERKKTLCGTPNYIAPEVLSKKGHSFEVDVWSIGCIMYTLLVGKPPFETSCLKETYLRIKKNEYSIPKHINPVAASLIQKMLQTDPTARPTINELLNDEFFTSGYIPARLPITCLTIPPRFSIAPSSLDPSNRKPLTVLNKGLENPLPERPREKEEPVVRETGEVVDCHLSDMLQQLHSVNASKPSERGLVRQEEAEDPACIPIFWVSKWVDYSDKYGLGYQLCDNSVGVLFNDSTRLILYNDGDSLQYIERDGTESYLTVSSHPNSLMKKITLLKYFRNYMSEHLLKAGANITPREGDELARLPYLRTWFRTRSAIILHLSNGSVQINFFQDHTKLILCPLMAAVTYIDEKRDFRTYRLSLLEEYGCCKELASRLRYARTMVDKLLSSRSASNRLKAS

| SMILES | inhibition |
| --- | --- |
| CCS(=O)(=O)c1ccc(OC)c(Nc2ncc(-c3cccc(OC)c3)o2)c1 | 4.39% |
| CCn1c(-c2nonc2N)nc2c(C#CC(C)(C)O)nc(OCCNC)cc21 | 6.83% |
| CN1CCN(C(=O)c2ccc(NC(=O)Nc3ccc(N(C)c4ccnc(Nc5ccc(CS(C)(=O)=O)cc5)n4)cc3)cc2)CC1 | 2.98% |
| CC(C)c1ccc(Nc2nccc(-c3cnn4ncccc34)n2)cc1 | 2.9% |
| N#Cc1cccc(Nc2nccc(-c3cnn4ncccc34)n2)c1 | 3.24% |
| c1ccc(Cc2nc3ccc(Nc4ncnc5ccccc45)cc3[nH]2)cc1 | 2.22% |
| Cc1ccc(C(=O)NC2CC2)cc1-c1ccc2[nH]ncc2c1 | -2.55% |
| COC(=O)Nc1nc2cc(Oc3ccc(NC(=O)Nc4cccc(Br)c4)cc3)ccc2[nH]1 | 6.02% |
| NC(=O)c1sc(-n2cnc3ccccc32)cc1OCc1ccccc1Br | 78.3% |
| c1ccc(Nc2ncc(-c3ccccc3)o2)cc1 | 5.96% |
| CCCN1CCCC(c2ccc(Nc3nc(Nc4cc(F)ccc4C(N)=O)c4cc[nH]c4n3)c(OC)c2)C1 (stereo unspecified) | 13.3% |
| Nc1ccc(C#Cc2cncnc2Nc2ccc(OCc3cccc(F)c3)c(Cl)c2)cc1 | 0.94% |
| CN(C)C(=O)O[C@H]1CN[C@H](C#Cc2cc3ncnc(Nc4ccc(OCc5cccc(F)c5)c(Cl)c4)c3s2)C1 | 2.9% |
| O=C1Nc2ccc(-c3cccnc3)cc2C1=Cc1cc(Br)c(O)c(Br)c1 | 3.43% |
| CS(=O)(=O)Nc1cccc(-c2ccc3c(NC(=O)C4CC4)n[nH]c3c2)c1 | 0.09% |
| CCS(=O)(=O)c1ccc(OC)c(Nc2nccc(N(C)c3ccc4c(C)n[nH]c4c3)n2)c1 | 4.22% |
| COc1cccc(-n2ncc3c(N/N=C/c4ccc(S(C)(=O)=O)cc4)ncnc32)c1 | 1.67% |

| SMILES | inhibition |
| --- | --- |
| Cc1ccc2c(-c3ccnc(Nc4cccc(C(F)(F)F)c4)n3)c(-c3ccccc3)nn2n1 | 7.39% |
| Cc1ccc2c(-c3ccnc(Nc4ccc5c(c4)OCCO5)n3)c(-c3ccc(C(F)(F)F)cc3)nn2n1 | -2.52% |
| NS(=O)(=O)c1ccc(-c2cc3ccncc3cc2OCc2ccccc2)cc1 | 2.8% |
| COc1ccc2ncnc(Nc3ccc(OCc4ccccc4)cc3)c2c1 | 2.95% |
| CCn1c(-c2nonc2N)nc2ccc(F)cc21 | 6.39% |
| N#Cc1c(NC(=O)c2ccccc2F)sc2c1CCCC2 | -2.61% |
| COc1cccc(-n2nc(C)c3c(N/N=C(\C)c4ccncc4)ncnc32)c1 | -0.78% |
| OCc1ccc(-c2nc(-c3ccccn3)c(-c3ccc4c(c3)OCO4)[nH]2)cc1 | 3.56% |
| CCOc1nccc2c1nc(-c1nonc1N)n2CC | 5.12% |
| NS(=O)(=O)c1ccc(N/N=C2\C(=O)Nc3ccc(Cl)cc32)cc1 | 1.63% |
| Cc1ccc(O)cc1Nc1ccnc2ccc(S(C)(=O)=O)cc12 | 4.22% |
| COC(=O)c1ccc2c(c1)C(=Cc1cc(Br)c(O)c(Br)c1)C(=O)N2 | 5.7% |
| [O-][S+]1CCN(Cc2ccc(-c3ccc4ncnc(Nc5ccc(OCc6ccccc6)c(Cl)c5)c4c3)o2)CC1 | 3.9% |
| COc1cccc(-n2ncc3c(N/N=C/c4ccc(C)cc4)ncnc32)c1 | 7.38% |
| O=S(=O)(CCOCc1ccc(-c2ccc3ncnc(Nc4ccc(OCc5cccc(F)c5)c(Cl)c4)c3c2)o1)c1ccccc1 | 2.52% |
| COc1cc(/C=N/Nc2ncnc3c2cnn3C(C)C)ccc1O | 3.79% |
